Data as given in paper PMC7862700, “An all-to-all approach to the identification of sequence-specific readers for epigenetic DNA modifications on cytosine”.

Key:
Assay in all cases: DAPPL (digital affinity profiling via proximity ligation, sequencing); 10 mM Tris-HCl pH 7.5, 50 mM NaCl, 1 mM DTT, 4% glycerol, room temperature, 30 min; GST-TFs on glutathione beads, 16-mer random dsDNA library, 0.1% formaldehyde crosslink after washing; high values mean tight binding
FEV = biological target: T1, FEV (Homo sapiens, UniProt Q99581 1-238); details: protein: recombinant; tags: N-terminal GST; dsDNA, one strand shown
T1 sequence: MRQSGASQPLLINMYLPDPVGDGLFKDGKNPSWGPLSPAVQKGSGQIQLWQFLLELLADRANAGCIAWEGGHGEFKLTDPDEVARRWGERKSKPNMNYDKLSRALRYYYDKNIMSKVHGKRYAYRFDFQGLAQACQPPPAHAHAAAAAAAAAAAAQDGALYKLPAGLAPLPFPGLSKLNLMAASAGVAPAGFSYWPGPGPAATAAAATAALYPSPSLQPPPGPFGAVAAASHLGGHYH
Method in brief: (§1)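 Yeast served to express human transcription factors as GST fusions, which were then captured on glutathione beads and labelled with DNA barcodes. Pooled with a tag-only sample, they were incubated with 200 nmole of a 16-mer random double-stranded DNA library for 30 min at room temperature in Tris/NaCl/DTT/glycerol buffer, washed, crosslinked with 0.1% formaldehyde, ligated by proximity, amplified by PCR and sequenced. Dividing each hexamer's read frequency for a factor by its frequency for the tag-only sample gives the binding signal.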

ETV5 = ETV5 (Homo sapiens, UniProt P41161 1-510); details: protein: recombinant; tags: N-terminal GST; dsDNA, one strand shown
Sequence of ETV5 (P41161 whole entry): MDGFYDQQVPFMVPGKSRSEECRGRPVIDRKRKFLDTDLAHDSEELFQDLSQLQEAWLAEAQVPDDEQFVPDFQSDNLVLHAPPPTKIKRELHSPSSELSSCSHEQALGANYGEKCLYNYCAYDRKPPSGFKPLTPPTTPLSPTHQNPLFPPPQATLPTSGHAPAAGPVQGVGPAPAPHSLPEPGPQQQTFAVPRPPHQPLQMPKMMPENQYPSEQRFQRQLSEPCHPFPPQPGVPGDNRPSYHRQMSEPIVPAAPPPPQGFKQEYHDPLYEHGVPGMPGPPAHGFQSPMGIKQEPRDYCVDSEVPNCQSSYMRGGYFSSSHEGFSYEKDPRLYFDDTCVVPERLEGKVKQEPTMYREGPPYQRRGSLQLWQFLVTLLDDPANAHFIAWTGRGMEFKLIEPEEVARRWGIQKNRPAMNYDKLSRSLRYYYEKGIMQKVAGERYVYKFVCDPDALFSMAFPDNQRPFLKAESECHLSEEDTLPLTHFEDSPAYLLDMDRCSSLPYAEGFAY
Method in brief: as §1

HSF1 = HSF1 (Homo sapiens, UniProt Q00613 1-529); details: protein: recombinant; tags: N-terminal GST; chain copies: 3; dsDNA, one strand shown
Sequence of HSF1 (Q00613 whole entry): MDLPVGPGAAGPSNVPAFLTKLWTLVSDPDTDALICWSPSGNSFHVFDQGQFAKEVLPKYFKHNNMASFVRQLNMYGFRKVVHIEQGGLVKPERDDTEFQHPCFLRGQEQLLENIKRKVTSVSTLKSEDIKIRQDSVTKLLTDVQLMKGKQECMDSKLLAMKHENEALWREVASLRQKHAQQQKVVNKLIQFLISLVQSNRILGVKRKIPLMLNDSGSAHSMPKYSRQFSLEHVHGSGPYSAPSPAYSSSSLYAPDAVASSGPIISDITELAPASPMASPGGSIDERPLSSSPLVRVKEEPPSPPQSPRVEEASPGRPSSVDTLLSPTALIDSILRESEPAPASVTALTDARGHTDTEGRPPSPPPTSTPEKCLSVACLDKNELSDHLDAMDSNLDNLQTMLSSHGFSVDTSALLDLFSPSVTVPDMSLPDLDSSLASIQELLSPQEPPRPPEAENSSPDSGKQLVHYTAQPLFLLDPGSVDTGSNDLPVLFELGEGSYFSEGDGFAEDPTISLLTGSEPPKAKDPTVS
Method in brief: as §1

SPIC = biological target: T2, SPIC (Homo sapiens, UniProt Q8N5J4 1-248); details: protein: recombinant; tags: N-terminal GST; dsDNA, one strand shown
T2 sequence: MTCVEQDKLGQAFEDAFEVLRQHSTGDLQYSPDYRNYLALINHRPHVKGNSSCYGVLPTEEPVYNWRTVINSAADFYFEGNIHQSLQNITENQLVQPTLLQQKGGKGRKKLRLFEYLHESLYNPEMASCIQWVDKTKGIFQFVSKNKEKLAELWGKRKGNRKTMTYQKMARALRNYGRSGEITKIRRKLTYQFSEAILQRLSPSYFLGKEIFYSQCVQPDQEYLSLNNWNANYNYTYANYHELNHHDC
Method in brief: as §1

ELF4 = ELF4 (Homo sapiens, UniProt Q99607 1-663); details: protein: recombinant; tags: N-terminal GST; dsDNA, one strand shown
Sequence of ELF4 (Q99607 whole entry): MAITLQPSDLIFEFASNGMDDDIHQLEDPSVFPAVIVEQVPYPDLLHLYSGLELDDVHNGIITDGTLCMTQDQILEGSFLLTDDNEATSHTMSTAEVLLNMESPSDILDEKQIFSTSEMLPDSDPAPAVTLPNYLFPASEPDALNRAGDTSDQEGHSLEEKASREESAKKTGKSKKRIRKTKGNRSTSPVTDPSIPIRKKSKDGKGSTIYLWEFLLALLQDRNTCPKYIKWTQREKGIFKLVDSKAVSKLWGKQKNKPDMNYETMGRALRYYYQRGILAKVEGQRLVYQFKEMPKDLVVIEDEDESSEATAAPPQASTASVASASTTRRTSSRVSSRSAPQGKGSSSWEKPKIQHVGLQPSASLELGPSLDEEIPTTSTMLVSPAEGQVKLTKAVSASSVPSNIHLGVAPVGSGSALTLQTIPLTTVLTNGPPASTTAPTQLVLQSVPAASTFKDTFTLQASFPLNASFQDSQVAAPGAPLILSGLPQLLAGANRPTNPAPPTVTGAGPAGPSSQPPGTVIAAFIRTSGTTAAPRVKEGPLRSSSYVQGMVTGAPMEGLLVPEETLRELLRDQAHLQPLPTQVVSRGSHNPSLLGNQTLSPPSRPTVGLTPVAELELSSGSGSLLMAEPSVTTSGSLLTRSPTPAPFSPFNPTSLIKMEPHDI
Method in brief: as §1

ELK4 = biological target: T3, ELK4 (Homo sapiens, UniProt P28324-2 1-405); details: protein: recombinant; tags: N-terminal GST; dsDNA, one strand shown
T3 sequence: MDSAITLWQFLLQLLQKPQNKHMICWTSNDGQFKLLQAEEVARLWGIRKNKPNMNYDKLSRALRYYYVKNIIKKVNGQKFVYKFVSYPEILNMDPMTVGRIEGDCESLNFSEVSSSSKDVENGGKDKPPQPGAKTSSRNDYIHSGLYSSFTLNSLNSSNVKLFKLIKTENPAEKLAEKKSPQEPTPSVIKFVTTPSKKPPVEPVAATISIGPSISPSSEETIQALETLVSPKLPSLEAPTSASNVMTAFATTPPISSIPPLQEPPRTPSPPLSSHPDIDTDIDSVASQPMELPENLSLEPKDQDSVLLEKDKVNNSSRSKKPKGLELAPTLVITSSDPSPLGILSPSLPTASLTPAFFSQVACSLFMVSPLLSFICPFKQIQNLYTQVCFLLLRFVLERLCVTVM
Method in brief: as §1

ETV2 = biological target: T4, ETV2 (Homo sapiens, UniProt O00321 1-342); details: protein: recombinant; tags: N-terminal GST; dsDNA, one strand shown
T4 sequence: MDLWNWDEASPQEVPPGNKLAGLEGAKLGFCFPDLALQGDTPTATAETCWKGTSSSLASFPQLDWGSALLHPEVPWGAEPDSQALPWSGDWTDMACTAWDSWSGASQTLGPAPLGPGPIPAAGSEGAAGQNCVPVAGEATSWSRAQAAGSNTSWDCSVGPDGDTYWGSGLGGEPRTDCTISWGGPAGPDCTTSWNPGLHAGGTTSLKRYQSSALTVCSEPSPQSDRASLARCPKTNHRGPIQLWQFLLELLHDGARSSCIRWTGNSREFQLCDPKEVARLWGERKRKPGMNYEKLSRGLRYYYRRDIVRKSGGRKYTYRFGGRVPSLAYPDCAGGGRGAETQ
Method in brief: as §1

ELF3 = biological target: T5, ELF3 (Homo sapiens, UniProt P78545 1-371); details: protein: recombinant; tags: N-terminal GST; dsDNA, one strand shown
T5 sequence: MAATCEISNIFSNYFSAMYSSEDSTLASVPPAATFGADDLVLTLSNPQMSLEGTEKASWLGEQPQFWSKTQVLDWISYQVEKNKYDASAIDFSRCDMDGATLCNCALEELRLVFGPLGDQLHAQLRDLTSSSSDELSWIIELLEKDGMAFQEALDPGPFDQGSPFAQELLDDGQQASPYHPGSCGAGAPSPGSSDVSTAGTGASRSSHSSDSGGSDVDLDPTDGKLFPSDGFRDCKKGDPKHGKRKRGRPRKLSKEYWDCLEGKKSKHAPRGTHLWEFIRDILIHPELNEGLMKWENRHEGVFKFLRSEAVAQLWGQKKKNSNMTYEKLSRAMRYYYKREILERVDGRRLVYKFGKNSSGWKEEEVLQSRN
Method in brief: as §1

ETV1 = ETV1 (Homo sapiens, UniProt P50549 1-477); details: protein: recombinant; tags: N-terminal GST; dsDNA, one strand shown
Sequence of ETV1 (P50549 whole entry): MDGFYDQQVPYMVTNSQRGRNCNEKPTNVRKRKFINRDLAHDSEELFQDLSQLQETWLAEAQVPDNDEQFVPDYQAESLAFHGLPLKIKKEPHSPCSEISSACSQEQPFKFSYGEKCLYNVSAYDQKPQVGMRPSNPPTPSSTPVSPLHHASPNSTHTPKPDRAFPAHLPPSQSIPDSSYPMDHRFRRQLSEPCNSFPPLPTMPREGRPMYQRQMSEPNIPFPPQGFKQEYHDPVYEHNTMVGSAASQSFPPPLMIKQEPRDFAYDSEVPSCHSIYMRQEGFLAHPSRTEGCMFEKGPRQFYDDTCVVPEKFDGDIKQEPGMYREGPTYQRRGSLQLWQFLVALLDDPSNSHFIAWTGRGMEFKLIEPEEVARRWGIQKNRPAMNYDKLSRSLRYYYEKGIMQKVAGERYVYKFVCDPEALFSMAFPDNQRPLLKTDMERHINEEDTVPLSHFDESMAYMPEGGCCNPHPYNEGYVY
Method in brief: as §1

ERF = biological target: T6, ERF (Homo sapiens, UniProt P50548 1-548); details: protein: recombinant; tags: N-terminal GST; dsDNA, one strand shown
T6 sequence: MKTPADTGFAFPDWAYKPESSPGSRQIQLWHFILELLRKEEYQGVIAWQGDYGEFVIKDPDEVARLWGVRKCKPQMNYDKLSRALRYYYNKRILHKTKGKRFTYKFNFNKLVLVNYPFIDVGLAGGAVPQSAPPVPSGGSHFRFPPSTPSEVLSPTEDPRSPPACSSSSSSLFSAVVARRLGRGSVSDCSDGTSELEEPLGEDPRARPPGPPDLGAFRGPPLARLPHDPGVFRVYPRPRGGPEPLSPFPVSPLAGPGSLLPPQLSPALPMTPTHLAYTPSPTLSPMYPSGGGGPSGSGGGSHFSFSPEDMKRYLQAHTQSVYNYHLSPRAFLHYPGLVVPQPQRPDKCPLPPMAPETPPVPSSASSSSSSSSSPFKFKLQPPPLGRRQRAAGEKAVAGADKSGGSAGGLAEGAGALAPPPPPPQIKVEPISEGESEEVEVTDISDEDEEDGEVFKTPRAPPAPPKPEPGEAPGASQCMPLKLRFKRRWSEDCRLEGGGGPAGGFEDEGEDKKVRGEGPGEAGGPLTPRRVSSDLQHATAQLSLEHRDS
Method in brief: as §1

ETV3L = biological target: T7, ETV3L (Homo sapiens, UniProt Q6ZN32 1-361); details: protein: recombinant; tags: N-terminal GST; dsDNA, one strand shown
T7 sequence: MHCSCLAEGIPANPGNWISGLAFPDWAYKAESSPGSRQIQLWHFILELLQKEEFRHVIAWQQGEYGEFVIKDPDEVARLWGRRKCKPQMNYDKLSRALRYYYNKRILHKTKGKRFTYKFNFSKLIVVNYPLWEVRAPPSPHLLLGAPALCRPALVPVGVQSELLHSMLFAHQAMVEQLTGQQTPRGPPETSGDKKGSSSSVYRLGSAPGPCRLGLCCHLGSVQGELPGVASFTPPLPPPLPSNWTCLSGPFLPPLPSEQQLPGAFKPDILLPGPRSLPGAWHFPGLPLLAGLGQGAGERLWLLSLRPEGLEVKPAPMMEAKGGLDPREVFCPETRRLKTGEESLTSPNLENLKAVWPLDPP
Method in brief: as §1

ETS2 = biological target: T8, ETS2 (Homo sapiens, UniProt P15036 1-469); details: protein: recombinant; tags: N-terminal GST; dsDNA, one strand shown
T8 sequence: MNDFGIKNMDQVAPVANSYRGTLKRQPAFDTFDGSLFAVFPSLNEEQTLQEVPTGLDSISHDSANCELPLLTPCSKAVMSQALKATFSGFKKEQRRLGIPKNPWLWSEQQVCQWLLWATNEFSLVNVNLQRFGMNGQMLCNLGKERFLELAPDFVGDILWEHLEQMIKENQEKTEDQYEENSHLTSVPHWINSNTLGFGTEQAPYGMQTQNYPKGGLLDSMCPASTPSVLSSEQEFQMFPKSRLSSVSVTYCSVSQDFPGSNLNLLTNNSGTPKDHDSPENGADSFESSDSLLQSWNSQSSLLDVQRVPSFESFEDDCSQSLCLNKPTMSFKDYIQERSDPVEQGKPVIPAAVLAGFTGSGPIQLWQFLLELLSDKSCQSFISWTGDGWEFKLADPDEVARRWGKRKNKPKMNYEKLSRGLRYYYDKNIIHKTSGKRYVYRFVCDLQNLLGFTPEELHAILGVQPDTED
Method in brief: as §1

ETV7 = biological target: T9, ETV7 (Homo sapiens, UniProt Q9Y603 1-341); details: protein: recombinant; tags: N-terminal GST; dsDNA, one strand shown
T9 sequence: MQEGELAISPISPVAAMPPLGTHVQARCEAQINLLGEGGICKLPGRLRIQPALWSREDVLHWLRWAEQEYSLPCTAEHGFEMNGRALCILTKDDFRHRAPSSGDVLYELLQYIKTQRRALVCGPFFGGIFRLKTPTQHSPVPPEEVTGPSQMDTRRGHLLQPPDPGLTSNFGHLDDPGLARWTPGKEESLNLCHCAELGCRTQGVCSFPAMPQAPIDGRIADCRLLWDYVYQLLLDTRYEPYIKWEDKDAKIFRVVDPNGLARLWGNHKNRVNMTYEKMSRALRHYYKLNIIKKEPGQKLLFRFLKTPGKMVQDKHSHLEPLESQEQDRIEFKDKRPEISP
Method in brief: as §1

ELF5 = biological target: T10, ELF5 (Homo sapiens, UniProt Q9UKW6-2 1-255); details: protein: recombinant; tags: N-terminal GST; dsDNA, one strand shown
T10 sequence: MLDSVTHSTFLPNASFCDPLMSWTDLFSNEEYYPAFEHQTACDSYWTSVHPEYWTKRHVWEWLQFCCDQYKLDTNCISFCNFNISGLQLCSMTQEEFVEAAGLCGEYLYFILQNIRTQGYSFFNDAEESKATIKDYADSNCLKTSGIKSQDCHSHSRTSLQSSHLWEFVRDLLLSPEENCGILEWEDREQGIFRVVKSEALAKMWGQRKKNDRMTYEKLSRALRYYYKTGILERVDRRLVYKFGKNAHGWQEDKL
Method in brief: as §1

ETV3 = biological target: T11, ETV3 (Homo sapiens, UniProt P41162-2 1-143); details: protein: recombinant; tags: N-terminal GST; dsDNA, one strand shown
T11 sequence: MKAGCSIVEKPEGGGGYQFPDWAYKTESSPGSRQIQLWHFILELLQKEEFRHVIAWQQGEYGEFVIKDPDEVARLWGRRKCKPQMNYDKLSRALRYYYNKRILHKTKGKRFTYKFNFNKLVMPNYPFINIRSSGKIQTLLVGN
Method in brief: as §1

ETV6 = ETV6 (Homo sapiens, UniProt P41212 1-452); details: protein: recombinant; tags: N-terminal GST; dsDNA, one strand shown
Sequence of ETV6 (P41212 whole entry): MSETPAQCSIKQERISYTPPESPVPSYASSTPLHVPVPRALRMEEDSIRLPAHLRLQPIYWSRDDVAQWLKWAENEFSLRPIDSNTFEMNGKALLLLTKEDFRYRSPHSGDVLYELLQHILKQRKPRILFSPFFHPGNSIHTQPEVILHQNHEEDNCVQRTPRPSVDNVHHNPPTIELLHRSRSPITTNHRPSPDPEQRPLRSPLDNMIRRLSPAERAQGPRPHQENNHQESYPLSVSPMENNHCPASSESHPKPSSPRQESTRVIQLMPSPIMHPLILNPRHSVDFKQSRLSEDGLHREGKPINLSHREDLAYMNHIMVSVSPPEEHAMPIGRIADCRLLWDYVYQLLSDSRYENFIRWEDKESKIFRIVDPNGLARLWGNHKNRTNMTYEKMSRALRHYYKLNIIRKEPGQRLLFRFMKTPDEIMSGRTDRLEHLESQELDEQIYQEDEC
Method in brief: as §1

SPDEF = biological target: T12, SPDEF (Homo sapiens, UniProt O95238 1-335); details: protein: recombinant; tags: N-terminal GST; dsDNA, one strand shown
T12 sequence: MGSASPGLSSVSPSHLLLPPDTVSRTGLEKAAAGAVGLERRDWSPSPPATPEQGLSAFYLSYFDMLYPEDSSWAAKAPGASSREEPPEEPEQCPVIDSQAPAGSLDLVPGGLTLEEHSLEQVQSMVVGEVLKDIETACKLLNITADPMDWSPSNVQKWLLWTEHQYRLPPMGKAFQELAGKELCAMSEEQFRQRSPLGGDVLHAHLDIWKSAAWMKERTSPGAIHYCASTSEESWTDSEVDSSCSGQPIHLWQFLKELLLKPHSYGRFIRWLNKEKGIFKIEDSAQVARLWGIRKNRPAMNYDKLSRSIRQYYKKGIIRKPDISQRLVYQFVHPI
Method in brief: as §1

| Sequence | binding signal (FEV) | binding signal (ETV5) | binding signal (HSF1) | binding signal (SPIC) | binding signal (ELF4) | binding signal (ELK4) | binding signal (ETV2) | binding signal (ELF3) | binding signal (ETV1) | binding signal (ERF) | binding signal (ETV3L) | binding signal (ETS2) | binding signal (ETV7) | binding signal (ELF5) | binding signal (ETV3) | binding signal (ETV6) | binding signal (SPDEF) |
| --- | --- | --- | --- | --- | --- | --- | --- | --- | --- | --- | --- | --- | --- | --- | --- | --- | --- |
| AACAGC | 1.14 fold enrichment (6-mer frequency, TF over GST control) | 1.09 fold enrichment (6-mer frequency, TF over GST control) | 1 fold enrichment (6-mer frequency, TF over GST control) | 1.05 fold enrichment (6-mer frequency, TF over GST control) | 1.15 fold enrichment (6-mer frequency, TF over GST control) | 1.2 fold enrichment (6-mer frequency, TF over GST control) | 1.12 fold enrichment (6-mer frequency, TF over GST control) | 1.1 fold enrichment (6-mer frequency, TF over GST control) | 1.11 fold enrichment (6-mer frequency, TF over GST control) | 1.15 fold enrichment (6-mer frequency, TF over GST control) | 1.05 fold enrichment (6-mer frequency, TF over GST control) | 1.08 fold enrichment (6-mer frequency, TF over GST control) | 1.21 fold enrichment (6-mer frequency, TF over GST control) | 1.09 fold enrichment (6-mer frequency, TF over GST control) | 1.13 fold enrichment (6-mer frequency, TF over GST control) | 1.1 fold enrichment (6-mer frequency, TF over GST control) |  |
| TCGACG |  | 1.17 fold enrichment (6-mer frequency, TF over GST control) | 1.15 fold enrichment (6-mer frequency, TF over GST control) | 1.07 fold enrichment (6-mer frequency, TF over GST control) | 1.08 fold enrichment (6-mer frequency, TF over GST control) | 1.08 fold enrichment (6-mer frequency, TF over GST control) | 1.18 fold enrichment (6-mer frequency, TF over GST control) | 1.06 fold enrichment (6-mer frequency, TF over GST control) | 1.05 fold enrichment (6-mer frequency, TF over GST control) | 1.02 fold enrichment (6-mer frequency, TF over GST control) | 1 fold enrichment (6-mer frequency, TF over GST control) | 1.07 fold enrichment (6-mer frequency, TF over GST control) | 1.05 fold enrichment (6-mer frequency, TF over GST control) | 1.01 fold enrichment (6-mer frequency, TF over GST control) |  | 1.07 fold enrichment (6-mer frequency, TF over GST control) | 1.05 fold enrichment (6-mer frequency, TF over GST control) |
